We go through 30 compounds from ChEMBL document CHEMBL1157539, “Thousands of chemical starting points for antimalarial lead identification” (Nature, 2010).

Holding throughout (format): functional
Test [1] relates to Plasmodium falciparum. Kind of test: GSK_TCMDC: Inhibition of Plasmodium falciparum 3D7 in whole red blood cells, using parasite LDH activity as an index of growth. Test compounds present at 2uM.
Test [2] relates to Plasmodium falciparum. The experiment in a line: GSK_TCMDC: Inhibition of Plasmodium falciparum Dd2 in whole red blood cells, using parasite LDH activity as an index of growth. Test compounds present at 2uM.
A further test relates to HepG2. The experiment in a line: GSK_TCMDC: Percent inhibition of human HepG2 cell line. Test compounds present at 10uM.

`O=C(Nc1c(F)cccc1F)c1cccc(-c2nn3ccccc3c2-c2ccnc(Nc3cccc(-c4cnco4)c3)n2)c1`: the Inhibition in the test on Plasmodium falciparum [1] is listed as 95%; with Plasmodium falciparum [2], 94%; in the test on HepG2, 96%.
As for `Cc1ccccc1C(=O)NC(NC(=S)Nc1ccc([N+](=O)[O-])cc1)C(Cl)(Cl)Cl` (stereo not given), the Inhibition with Plasmodium falciparum [1] was found to be 100%; in the test with Plasmodium falciparum [2], 39%; in the test with HepG2 it was 0%.
Taken in the same sequence, the figures for `O=C(CN1CCCC1)Nc1cccc(C(=O)Nc2cccc(C(F)(F)F)c2)c1` were 95%, 83% and 9%.
Taken in the same sequence, the figures for `O=C(NC(CCCN1CCC(c2ccccc2)CC1)c1ccc(Cl)c(Cl)c1)c1cc(C(F)(F)F)cc(C(F)(F)F)c1` (stereo not given) were 92%, 87% and 33%.
Turning to `O=C(c1cccc(-c2noc(C(F)(F)F)n2)c1)N1CCN(c2nsc3ccccc23)CC1`, the values for the Inhibition in the test on Plasmodium falciparum [1], with Plasmodium falciparum [2] and in the test with HepG2 were 90%, 81% and 18%, respectively.
Consider `COc1ccc2nccc([C@@H](O)CN3CCC(NCc4ccc5c(c4)sc(=O)n5C)CC3)c2c1.O=C(O)C(=O)O`, for which the figures for the Inhibition in the test on Plasmodium falciparum [1], with Plasmodium falciparum [2] and in the test on HepG2 were 100%, 72% and 10%, respectively.
`COc1ccc(Nc2nc(C)cc(NCc3ccc(-c4c(C)noc4C)cc3)n2)cc1`: the Inhibition is reported as 99% in the test with Plasmodium falciparum [1], 50% in the test with Plasmodium falciparum [2] and 48% in the test on HepG2.
Regarding `COc1ccc2c(O)c(C3CCC(c4ccc(Cl)cc4)CC3)c(C)nc2c1` (stereo not given), the Inhibition with Plasmodium falciparum [1] stood at 97%; in the test on Plasmodium falciparum [2] it was 84%; in the test on HepG2, 2%.
Consider `CC(Sc1nc(-c2ccccc2)c(-c2ccccc2)o1)C(=O)NC1CC1` (stereo not given), for which the values for the Inhibition with Plasmodium falciparum [1], in the test with Plasmodium falciparum [2] and with HepG2 were 94%, 91% and 13%, respectively.
Turning to `COc1ccccc1C1CCN(C2CCC(NC(=O)/C=C/c3ccc(C(F)(F)F)cc3F)CC2)CC1` (stereo not given), the Inhibition is recorded as 95% with Plasmodium falciparum [1], 2% in the test on Plasmodium falciparum [2] and 63% in the test on HepG2.
Regarding `COc1ccc2nccc([C@@H](O)CN3CCC(NCCOc4ccccc4C#N)CC3)c2c1.O=C(O)C(=O)O`, the Inhibition in the test with Plasmodium falciparum [1] amounted to 100%; in the test with Plasmodium falciparum [2], 99%; with HepG2, 10%.
For `CCCCCOc1ccc(C=NNc2nc(O)cc(-c3ccccc3)n2)cc1`, in that order: 88%, 86% and 0%.
In the case of `Cc1noc(-c2ccccc2)c1NC(=O)N1CCN(CCCCCCNC(=O)/C=C/c2ccc(Cl)c(Cl)c2)CC1`, the Inhibition in the test with Plasmodium falciparum [1] is recorded as 95%; in the test with Plasmodium falciparum [2], 1%; in the test on HepG2, 6%.
On to `N#Cc1ccc(/C=C/C(=O)NCCCCCN2CCCN(C(=O)Nc3ccc(Cl)c(C(F)(F)F)c3)CC2)cc1`, for which the Inhibition with Plasmodium falciparum [1] turned out to be 98%; with Plasmodium falciparum [2] it was 13%; in the test with HepG2, 28%.
For `Clc1ccc(Nc2nc(-c3ccccn3)cs2)nc1`, in that order: 95%, 90% and 36%.
For `C[C@@H](NC(=O)NC(CCN1CCC2(CC1)CN(S(C)(=O)=O)c1ccccc12)c1ccc(Cl)c(Cl)c1)c1ccccc1` (stereo not given in full), the Inhibition in the test on Plasmodium falciparum [1] came out at 92%; in the test on Plasmodium falciparum [2], 88%; in the test with HepG2 it was 15%.
Turning to `CC(=O)Nc1ccc(Nc2ncc([N+](=O)[O-])c(Nc3ccccc3C(N)=O)n2)cc1.Cl`, the Inhibition with Plasmodium falciparum [1] turned out to be 98%; in the test with Plasmodium falciparum [2], 97%; in the test on HepG2 it was 42%.
Take `Cc1ccc(NC(=O)c2cc(Br)cc(N3CCCN(C)CC3)c2)cc1F.O=C(O)C(F)(F)F`: the figures for the Inhibition with Plasmodium falciparum [1], with Plasmodium falciparum [2] and in the test with HepG2 were 87%, 1% and 15%, respectively.
For `CNCc1ccc(CN(C)c2nc(N)c3cc(OC)c(OC)cc3n2)cc1.O=C(O)C(F)(F)F`, the Inhibition stood at 96% with Plasmodium falciparum [1], 3% in the test with Plasmodium falciparum [2] and 12% in the test with HepG2.
For `CC(C)(C)CC(=O)Nc1ccc(Nc2cc(-c3ccncc3)cc3ncc(C(N)=O)cc23)cc1`, the Inhibition was found to be 97% in the test on Plasmodium falciparum [1], 85% in the test on Plasmodium falciparum [2] and 5% in the test with HepG2.
Take `CN(Cc1ccc(-c2ccc(C(F)(F)F)cc2)cc1)C(=O)Cn1c(CCc2cccc(F)c2F)cc(=O)c2ccc(OCCCN3CCCCC3)cc21.O=C(O)C(O)C(O)C(=O)O`: the Inhibition in the test on Plasmodium falciparum [1] is 100%; in the test on Plasmodium falciparum [2] it was 90%; in the test on HepG2, 79%.
In the case of `O=S(=O)(c1cccc(C(F)(F)F)c1)N1CCC(CO)(Cc2cccc(C(F)(F)F)c2)CC1`, the results for the Inhibition in the test with Plasmodium falciparum [1], in the test on Plasmodium falciparum [2] and in the test on HepG2 were 100%, 79% and 3%, respectively.
Consider `Cc1n[nH]c2ccc(-c3cc(OC[C@@H](N)Cc4ccccc4)cnc3-c3cc4ccccc4s3)cc12.O=C(O)C(F)(F)F`, for which the Inhibition in the test on Plasmodium falciparum [1] is 99%; in the test on Plasmodium falciparum [2] it was 68%; in the test with HepG2, 41%.
In the case of `CCCCOP(=O)(COc1ccc(CCN(CC(O)COc2cccc3[nH]c4ccccc4c23)CC(O)COc2cccc3[nH]c4ccccc4c23)cc1)C1CCCCC1` (stereo not given), the values for the Inhibition in the test with Plasmodium falciparum [1], in the test with Plasmodium falciparum [2] and in the test with HepG2 were 89%, 92% and 7%, respectively.
Consider `CNC(=O)C1Cc2c([nH]c3c(C)cccc23)C2(N1)C(=O)Nc1ccc(OC(F)(F)F)cc12` (stereo not given), for which the Inhibition is reported as 100% in the test on Plasmodium falciparum [1], 50% in the test with Plasmodium falciparum [2] and 0% in the test on HepG2.
For `CCCC(C)Nc1nc(C)cc(N[C@@H](Cc2ccccc2)C(=O)Nc2ccccc2)n1.O=C(O)C(F)(F)F` (stereo not given in full), the Inhibition came to 100% with Plasmodium falciparum [1], 67% in the test on Plasmodium falciparum [2] and 50% in the test on HepG2.
With `O=C(NCc1ccc(Cl)c(Cl)c1)c1ccc(-c2nc3ccc(F)cc3[nH]2)cc1`, the values for the Inhibition in the test on Plasmodium falciparum [1], in the test with Plasmodium falciparum [2] and in the test with HepG2 were 93%, 9% and 0%, respectively.
For the compound `O=C(Nc1cccc([N+](=O)[O-])c1)Nc1ccc(Cl)c(C(F)(F)F)c1`, the figures for the Inhibition in the test with Plasmodium falciparum [1], in the test with Plasmodium falciparum [2] and with HepG2 were 96%, 87% and 15%, respectively.
Taken in the same sequence, the figures for `CCC1CCCCN1S(=O)(=O)c1ccc(OC)c(N2CCN(C(=O)C(Cl)(Cl)Cl)CC2)c1` (stereo not given) were 89%, 29% and 9%.
For `CC(C)Oc1ccc2c(c1)OC(c1ccccc1)(C(F)(F)F)NC2=O` (stereo not given), in that order: 100%, 98% and 0%.
